Consider 4 molecules from PubChem BioAssay (EPA / NIEHS).

Common to all, as to settings: mRNA level, 48 h; actives raise or lower the signal
Read-out in experiment [1]: Cytochrome P450 (CYP1A1), CYP1A1 (gene 1543)
Kind of experiment: LTEA_HepaRG_CYP1A1: Life Technologies and Expression Analysis (LTEA) Assay for Cytochrome P450 (CYP1A1) using HepaRG (AID 2283454). The gist of the method:
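Differentiated human HepaRG cells, after 48 h plating, exposed in duplicate for 48 h in serum-free induction medium to 8 half-log concentrations up to 100 uM in 0.5% DMSO. CYP1A1 mRNA by qRT-PCR, normalized to ACTB/GAPDH/POLR2A; bidirectional fit versus DMSO.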

Read-out in experiment [2]: CFLAR gene, CFLAR (gene 8837)
Description: LTEA_HepaRG_CFLAR: Life Technologies and Expression Analysis (LTEA) Assay for CFLAR gene using HepaRG (AID 2283455). In outline:
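HepaRG, 48 h exposure, 8-pt conc-response (100 uM top, half-log), 0.5% DMSO vehicle, duplicates. CFLAR expression by qRT-PCR; ACTB/GAPDH/POLR2A normalization; gain or loss fit vs DMSO baseline.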

Read-out in experiment [3]: Forkhead box O1 (FOXO1), FOXO1 (gene 2308)
Description: LTEA_HepaRG_FOXO1: Life Technologies and Expression Analysis (LTEA) Assay for Forkhead box O1 (FOXO1) using HepaRG (AID 2283456). The gist of the method: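 Readout is FOXO1 transcript level by multiplexed qRT-PCR against three housekeeping genes, curve-fitted in both directions relative to 0.5% DMSO vehicle. Human HepaRG cultures received chemicals for 48 h, up to 100 uM in half-log steps.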

Read-out in experiment [4]: growth arrest and DNA damage 45 (GADD45A), GADD45A (gene 1647)
Description: LTEA_HepaRG_GADD45A: Life Technologies and Expression Analysis (LTEA) Assay for growth arrest and DNA damage 45 (GADD45A) using HepaRG (AID 2283458). The gist of the method:
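Cells plated and cultured 48 h, switched to serum-free induction medium, then dosed for 48 h (100 uM top, half-log dilutions, 0.5% DMSO). RNA was isolated and transcript measured by Fluidigm qRT-PCR.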

Read-out in experiment [5]: Forkhead box O3 (FOXO3), FOXO3 (gene 2309)
Kind of experiment: LTEA_HepaRG_FOXO3: Life Technologies and Expression Analysis (LTEA) Assay for Forkhead box O3 (FOXO3) using HepaRG (AID 2283459). In outline: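 HepaRG, 48 h post-dose; 8 conc., half-log from 100 uM, 0.5% DMSO, duplicates; serum-free induction medium. Readout: FOXO3 mRNA, TaqMan qRT-PCR, housekeeping-normalized. Bidirectional curve fit vs DMSO baseline.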

Read-out in experiment [6]: ABC Transporter (ABCB1), ABCB1 (gene 5243)
Kind of experiment: LTEA_HepaRG_ABCB1: Life Technologies and Expression Analysis (LTEA) Assay for ABC Transporter (ABCB1) using HepaRG (AID 2283460). In outline:
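Expression of ABCB1 was quantified by qRT-PCR against three housekeeping genes after human HepaRG cultures received test chemicals for 48 hours. Concentrations spanned eight half-log steps topping at 100 uM in 0.5% DMSO; gain or loss of signal was fitted relative to vehicle.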

Read-out in experiment [7]: growth arrest and DNA damage 45 (GADD45B), GADD45B (gene 4616)
Kind of experiment: LTEA_HepaRG_GADD45B: Life Technologies and Expression Analysis (LTEA) Assay for growth arrest and DNA damage 45 (GADD45B) using HepaRG (AID 2283461). The gist of the method:
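Differentiated human HepaRG cells in serum-free induction medium exposed 48 h in duplicate to eight concentrations, top 100 uM, half-log steps, 0.5% DMSO. GADD45B mRNA by TaqMan qRT-PCR, normalized to ACTB, GAPDH, POLR2A; bidirectional fit versus DMSO.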

Read-out in experiment [8]: ABC Transporter (ABCC3), ABCC3 (gene 8714)
Description: LTEA_HepaRG_ABCC3: Life Technologies and Expression Analysis (LTEA) Assay for ABC Transporter (ABCC3) using HepaRG (AID 2283462). The gist of the method:
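Differentiated human HepaRG cells exposed 48 h in serum-free induction medium, 0.5% DMSO vehicle, 8-point half-log series to 100 uM in duplicate. ABCC3 mRNA by qRT-PCR, normalised to ACTB, GAPDH, POLR2A; bidirectional fit vs DMSO.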

Read-out in experiment [9]: ABC Transporter (ABCC2), ABCC2 (gene 1244)
Kind of experiment: LTEA_HepaRG_ABCC2: Life Technologies and Expression Analysis (LTEA) Assay for ABC Transporter (ABCC2) using HepaRG (AID 2283464). In outline: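 Differentiated HepaRG cells in serum-free induction medium exposed 48 h to eight half-log concentrations up to 100 uM, 0.5% DMSO, in duplicate. ABCC2 mRNA measured by qRT-PCR (TaqMan, Fluidigm), normalized to ACTB, GAPDH and POLR2A. Fitted in both directions against DMSO.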

Read-out in experiment [10]: Broad substrate specificity ATP-binding cassette transporter ABCG2 (Homo sapiens) (UniProt Q9UNQ0)
Kind of experiment: LTEA_HepaRG_ABCG2: Life Technologies and Expression Analysis (LTEA) Assay for ABC Transporter (ABCG2) using HepaRG (AID 2283465). The gist of the method: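 Read-out is ABCG2 mRNA induction or loss quantified by qRT-PCR after 48 h chemical treatment of human HepaRG cells, normalized to three housekeeping genes. Concentrations reached 100 uM top in half-log steps; fitting was bidirectional against 0.5% DMSO.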

Read-out in experiment [11]: ATP-citrate lyase (ACLY), ACLY (gene 47)
Kind of experiment: LTEA_HepaRG_ACLY: Life Technologies and Expression Analysis (LTEA) Assay for ATP-citrate lyase (ACLY) using HepaRG (AID 2283466). In outline: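 HepaRG, 48 h exposure, 8-pt half-log dilutions (top 100 uM), 0.5% DMSO. Readout: ACLY mRNA, TaqMan qRT-PCR, housekeeping-normalized (ACTB/GAPDH/POLR2A). Bidirectional curve fit vs DMSO.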

Read-out in experiment [12]: Alkaline Phosphatase, Placental (ALPP) gene, ALPP (gene 250)
Kind of experiment: LTEA_HepaRG_ALPP: Life Technologies and Expression Analysis (LTEA) Assay for Alkaline Phosphatase, Placental (ALPP) gene using HepaRG (AID 2283468). The gist of the method: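 HepaRG cells plated 48 h, then exposed in duplicate for 48 h in serum-free induction medium to 8-point half-log series from 100 uM in 0.5% DMSO. ALPP mRNA by TaqMan qRT-PCR, normalized to ACTB/GAPDH/POLR2A; bidirectional fit versus DMSO.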

Read-out in experiment [13]: Bcl-2 (BAD) gene, BAD (gene 572)
Kind of experiment: LTEA_HepaRG_BAD: Life Technologies and Expression Analysis (LTEA) Assay for Bcl-2 (BAD) gene using HepaRG (AID 2283469). In outline: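 BAD transcript change, measured by qRT-PCR against three housekeeping genes and fitted in both directions relative to 0.5% DMSO, after 48 h chemical treatment of human HepaRG liver cells at concentrations up to 100 uM.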

Read-out in experiment [14]: Bcl-2 (BAX) gene, BAX (gene 581)
Kind of experiment: LTEA_HepaRG_BAX: Life Technologies and Expression Analysis (LTEA) Assay for Bcl-2 (BAX) gene using HepaRG (AID 2283470). In outline:
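HepaRG (human liver), 48 h exposure, duplicate wells. 8-pt curve, half-log from 100 uM, 0.5% DMSO. BAX transcript by TaqMan qRT-PCR; ACTB/GAPDH/POLR2A normalization; gain or loss vs DMSO baseline.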

Read-out in experiment [15]: Alpha-fetoprotein (AFP) gene, AFP (gene 174)
Description: LTEA_HepaRG_AFP: Life Technologies and Expression Analysis (LTEA) Assay for Alpha-fetoprotein (AFP) gene using HepaRG (AID 2283472). In outline: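 HepaRG, single lot; 48 h post-plating -> serum-free induction medium; cpd 8-pt, 100 uM top, half-log, 0.5% DMSO, duplicate, 48 h. RNA -> qRT-PCR AFP, norm ACTB/GAPDH/POLR2A. Bidirectional fit vs DMSO.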

Read-out in experiment [16]: ABC Transporter (ABCB11), ABCB11 (gene 8647)
Kind of experiment: LTEA_HepaRG_ABCB11: Life Technologies and Expression Analysis (LTEA) Assay for ABC Transporter (ABCB11) using HepaRG (AID 2283463). The gist of the method:
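ABCB11 transcript levels are read by Fluidigm TaqMan qRT-PCR after 48 h chemical treatment of human HepaRG cells. Concentrations span 100 uM downward in half-log steps with 0.5% DMSO; gain or loss is fitted against DMSO controls.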

Read-out in experiment [17]: adenosine kinase (ADK) gene, ADK (gene 132)
Description: LTEA_HepaRG_ADK: Life Technologies and Expression Analysis (LTEA) Assay for adenosine kinase (ADK) gene using HepaRG (AID 2283471). The gist of the method:
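ADK expression quantified by qRT-PCR, normalised to three housekeeping genes, after 48 h exposure of HepaRG cells to eight concentrations (top 100 uM, half-log steps, duplicate, 0.5% DMSO). Up- or down-regulation fitted relative to vehicle.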

Active and inactive are the calls of the source. Rule for the calls: active = hit-call score of the fitted dose curve at least 0.9, where 1 is the maximum; inactive = score below 0.9.

Broad substrate specificity ATP-binding cassette transporter ABCG2 (Homo sapiens), sequence (Q9UNQ0 whole entry, looked up): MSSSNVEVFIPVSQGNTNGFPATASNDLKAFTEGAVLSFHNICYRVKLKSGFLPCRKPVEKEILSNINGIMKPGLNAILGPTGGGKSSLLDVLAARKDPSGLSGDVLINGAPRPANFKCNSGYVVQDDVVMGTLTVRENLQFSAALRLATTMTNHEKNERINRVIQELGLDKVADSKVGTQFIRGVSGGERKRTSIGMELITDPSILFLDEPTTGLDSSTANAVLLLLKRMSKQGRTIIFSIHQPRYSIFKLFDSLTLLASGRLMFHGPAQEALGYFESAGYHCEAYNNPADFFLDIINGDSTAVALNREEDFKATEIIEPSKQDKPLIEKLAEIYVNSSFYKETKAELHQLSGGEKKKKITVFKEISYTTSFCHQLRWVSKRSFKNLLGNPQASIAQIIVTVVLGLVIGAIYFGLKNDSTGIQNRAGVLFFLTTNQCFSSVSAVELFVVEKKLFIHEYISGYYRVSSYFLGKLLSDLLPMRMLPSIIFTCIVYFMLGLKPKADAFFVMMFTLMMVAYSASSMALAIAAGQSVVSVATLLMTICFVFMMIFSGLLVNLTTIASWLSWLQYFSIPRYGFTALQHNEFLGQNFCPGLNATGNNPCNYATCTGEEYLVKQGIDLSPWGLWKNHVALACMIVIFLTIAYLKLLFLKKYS

As to `O=C(Oc1ccc(Br)cc1)N1CCN2CCC1CC2`, the AC50 in experiment [1] is 65.1 µM (active); in experiment [11], 73.5 µM (active). Also, the call in experiment [2], in experiment [3], in experiment [4], in [5], in experiment [6] and in [7] was inactive. Also, the molecule was classed as inactive in [8], in experiment [9], in experiment [10], in experiment [12], in experiment [13] and in [14]. Moreover, the result in experiment [15] was inactive.
With `Clc1ccc(C(c2ccc(Cl)cc2)C(Cl)Cl)cc1`, the AC50 is 29.5 µM (active) in experiment [1]; 81.8 µM (active) in experiment [16]; 19.3 µM (active) in experiment [9]; 50 µM (active) in experiment [12]; 14 µM (active) in experiment [15]. In addition, the outcome in [2], in experiment [3], in experiment [4], in [5], in [7] and in [8] was inactive. Further, the molecule was called inactive in experiment [10], in experiment [11], in [13] and in experiment [17].
Take `CC(C)(C)OOC(C)(C)CCC(C)(C)OOC(C)(C)C`: in experiment [1], the AC50 is 64.2 µM (active). For the same molecule, the outcome in experiment [2], in experiment [4], in [5], in [7], in [8] and in experiment [16] was inactive. The molecule was classed as inactive in experiment [9], in experiment [10], in [11], in experiment [12], in experiment [13] and in experiment [14]. Besides, the call in experiment [17] and in experiment [15] was inactive.
Take `O=C(N[C@H](c1ccccc1)[C@@H]1CN2CCC1CC2)c1c(Cl)ccc(C(F)(F)F)c1Cl`: the AC50 in experiment [1] was 11 µM (active); in experiment [2] it was 82.4 µM (active); in experiment [3], 74.5 µM (active); in experiment [4] it was 46.2 µM (active); in [7] it was 46.2 µM (active); in experiment [8], 36.3 µM (active). Besides, the AC50 in [9] is 71.8 µM (active); in experiment [11], 78.7 µM (active); in [12], 11.8 µM (active); in experiment [14], 75.3 µM (active); in [15], 22.8 µM (active). For the same molecule, the call in experiment [5], in [16], in experiment [10] and in [13] was inactive.

By AC50 is commonly meant the midpoint of the concentration-response curve, whichever way the signal moves.
